Screens deposited in PubChem by several laboratories.
RAM network inh = inhibitors of the yeast RAM network, primary screen, dse1pr::URA3 reporter, 5-FOA selection; S. cerevisiae dse1pr::URA3 reporter, 5-FOA growth OD615, 2 d; analog-sensitive cbk1-as2 kinase mutant strain; inhibition, % at 50 µM; 1.8% of 190,000 active;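 active = inhibition above a set limit, 3 SD over mean compound inhibition, cut at about 8.4% in these data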;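 note: 0% = DMSO-only wells with no growth and 100% = 10 µM 1-NA-PP1 full growth; inhibition rescues growth on 5-FOA so higher OD means more RAM inhibition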
S1P4 antagonist = S1P4 receptor antagonists, primary screen, cell-based; Sphingosine 1-phosphate receptor 4 (Homo sapiens), O95977; S1P4-expressing cells, antagonist mode, reporter read-out; inhibition, % at 4.98 µM; 0.26% of 220,000 active; AID 1510, 2009; in the data active = inhibition above about 29%;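 note: 0% = wells stimulated with agonist and 100% = vehicle wells without agonist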
KCC2 mod = KCC2 cotransporter modulators, thallium flux, primary screen, cell-based, HEK293 KCC2, FluoZin-2 fluorescence, MLSMR | KCC2 cells, thallium flux FluoZin-2 fluorescence | B-score of Tl+ flux slope (higher = more flux/activation; lower = inhibition) at 10 µM | 2.2% of 190,000 active;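 active = thallium flux slope and its plate-corrected score both differing from the plate sample mean at a set confidence after two filtering rounds, in either direction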;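 note: slope of fluorescence scaled to starting intensity during 10 to 20 s after thallium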
S1P4 agonist = S1P4 receptor agonists, primary screen, cell-based. S1P4-expressing cell line, agonist reporter assay. activation, % at 4.98 µM. 0.35% of 220,000 active; in the data active = activation above about 11%;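 note: 0% = DMSO vehicle and 100% = reference agonist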
ROMK primary = ROMK potassium channel modulators, primary screen, cell-based, thallium flux, MLSMR library | Tet-inducible ROMK, thallium flux fluorescence; actives lie on both sides | B-score at 10 µM | 2% of 130,000 active | ATP-sensitive inward rectifier potassium channel 1 (Homo sapiens), P48048 | AID 1918, 2009;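 active = signal ratio slope over the read window, or its plate-corrected B-score, at least 3 SD from the plate mean, either direction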;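 note: B-score of the F/F0 ratio slope over 7 to 12 s after thallium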
S1P3 antagonist = S1P3 receptor antagonists, primary screen, cell-based. inhibition, % at 4.98 µM. 0.27% of 170,000 active. Sphingosine 1-phosphate receptor 3 (Homo sapiens), Q99500. CHO S1P3 NFAT-BLA reporter, FRET fluorescence, antagonist mode;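 active = inhibition above the plate cutoff, the mean inhibition of test wells on that plate plus 3 SD, cut at about 28% in these data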;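 note: cells challenged with S1P at its EC80 of 0.8 µM; blue over green emission ratio from cleaved BLA substrate after 4 h stimulation; 0% = S1P-stimulated wells and 100% = unstimulated DMSO-only wells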
Target sequence (Q99500 whole entry, looked up): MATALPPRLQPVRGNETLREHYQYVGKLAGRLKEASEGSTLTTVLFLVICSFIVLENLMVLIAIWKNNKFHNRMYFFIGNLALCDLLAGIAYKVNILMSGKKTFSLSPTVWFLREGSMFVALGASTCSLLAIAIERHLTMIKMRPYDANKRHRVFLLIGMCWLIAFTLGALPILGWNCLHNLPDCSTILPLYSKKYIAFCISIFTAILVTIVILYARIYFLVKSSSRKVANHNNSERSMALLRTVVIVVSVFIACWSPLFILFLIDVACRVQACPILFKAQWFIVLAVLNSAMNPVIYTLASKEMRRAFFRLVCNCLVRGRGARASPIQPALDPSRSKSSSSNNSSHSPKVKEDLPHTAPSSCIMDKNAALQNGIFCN
RAM 5-FOA = 5-FOA growth of efflux-deficient control yeast, dose response, counter-screen for RAM network inhibitor project, S. cerevisiae, OD615; 1,200 tested, under 10 active; AID 1305, 2008; max inhibition, %; S. cerevisiae efflux-deficient reporter strain, 5-FOA growth OD615, 2 days; shares compounds with RAM network inh; call rule not given here;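 note: plate controls were vehicle for no effect and reference inhibitor for full effect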
The depositor's hits bear a star; . = no result shown. A selection: hits, their analogues and other compounds. The true share with any hit is near 5.1%.

SMILES | RAM network inh | S1P4 antagonist | KCC2 mod | S1P4 agonist | ROMK primary | S1P3 antagonist | RAM 5-FOA
O=C1COC(c2ccccc2)C2CCCCN12 (centres undefined) | 2 | -12 | 0.042 | 1 | 0.9 | 1 | .
Clc1ccc(-c2csc(Nc3ccccc3)[n+]2Cc2ccco2)c(Cl)c1 | 14* | 0 | 0.11 | 0 | -0.4 | -1 | 2
NCCCCCc1nnc(SCC(N)=O)o1 | 2 | -8 | 1.2 | -1 | -0.21 | 0 | .
CCOC(=O)c1c(-c2ccc(OC)cc2)csc1NC(=O)CSc1ccccc1 | 15* | 24 | 0.22 | -2 | 1.9 | . | 3
O=C(CSc1nnc(SCc2ccc(Cl)cc2)s1)c1ccc2c(c1)OCO2 | 16* | -7 | -4.1 | 2 | 0.07 | 7 | 2
COc1cccc(NC(=O)C2CC(=O)N(C)C(=Nc3cccc(F)c3)S2)c1 (centres undefined) | 19* | -6 | . | -2 | -0.027 | 9 | 1
Cc1[nH]c2ccccc2c1/C=N/Nc1ccc([N+](=O)[O-])cc1S(=O)(=O)Nc1ccc(Cl)cc1 | 14* | -2 | -1.2 | 1 | 0.4 | . | 4
O=c1oc2ccccc2c(Nc2ccc(Cl)cc2)c1[N+](=O)[O-] | . | -2 | -2.3 | -1 | 0.59 | -6 | .
Cc1cc(OCc2nnc(SCC(=O)OC3CCCCC3)o2)ccc1Cl | 12* | -3 | . | -2 | . | 4 | 2
O=C(Nc1ccc(Cl)c([N+](=O)[O-])c1)C(Sc1ccccc1)c1ccccc1 (centres undefined) | 15* | -6 | -0.03 | -1 | -0.091 | 6 | 2
Cc1ccc(/C=C2\SC(=S)N(C(Cc3ccccc3)C(=O)O)C2=O)cc1 (centres undefined) | 17* | -4 | -3.5* | -1 | -3* | -15 | 10
COc1cc(/C=N/OCC(=O)NC23CC4CC(CC(C4)C2)C3)ccc1OCc1ccccc1 | 12* | 3 | -0.13 | -1 | . | 1 | 4
O=C(c1ccccc1)c1cc([N+](=O)[O-])ccc1N1CCOCC1 | 1 | -19 | 1.2 | 2 | . | 6 | .
O=C(NCc1ccc2c(c1)CCO2)Nc1cccc(C(F)(F)F)c1 | . | 2 | 1.1 | -1 | . | 10 | .
COc1ccc(/C=C2\SC(=S)N(CC(=O)OCC(=O)Nc3ccc([N+](=O)[O-])cc3OC)C2=O)cc1 | 18* | 5 | 0.062 | 1 | -0.071 | 2 | 8
CCOC(=O)c1c(NC(=O)CSc2nnnn2-c2ccc(OC)cc2)sc(C)c1C | 12* | -14 | . | -1 | 0.23 | . | 2
CC(=O)Nc1cccc(OCC(=O)Nc2ccccc2)c1 | -1 | -14 | -0.2 | -1 | 1.6 | 2 | .
CN(C)S(=O)(=O)c1ccc2[nH]cc(/C=C/c3nc4ccccc4c(=O)n3-c3ccccc3)c2c1 | 13* | -14 | -0.05 | 0 | . | . | 6
O=C(CSc1nc(SCC(=O)NCc2ccccc2)n(-c2ccccc2)n1)NCc1ccccc1 | 36* | -5 | . | 4 | -2.2 | . | 2
Clc1ccc(-c2csc(N/N=C/c3cccnc3)n2)c(Cl)c1 | 2 | -22 | 0.47 | 3 | 0.21 | 0 | .
CNC(=S)Nc1cccc(S(=O)(=O)NC2=NCCC2)c1 | 2 | -2 | 0.042 | 0 | 1 | 2 | .
Cc1ccccc1-n1c(-c2csc(C)c2C)n[nH]c1=S | 1 | -22 | 2.4 | -1 | . | -20 | .
Cc1ccc(NC(=O)c2cc(S(=O)(=O)NCCC3=CCCCC3)ccc2F)cc1 | 16* | 1 | -0.03 | 1 | -0.7 | -28 | 4
COCCCNC(=O)c1ccc(Cn2c(=O)c3ccccc3n(Cc3ccc(C)cc3)c2=O)cc1 | 12* | 8 | 0.46 | 0 | 0.86 | . | 5
CCOc1ccccc1NC(=S)NC(=O)CCCOc1ccc(Cl)cc1Cl | 12* | -3 | -0.53 | 1 | 1 | . | 2
SMILES | RAM network inh | S1P4 antagonist | KCC2 mod | S1P4 agonist | ROMK primary | S1P3 antagonist | RAM 5-FOA
O=c1[nH]c2cc(S(=O)(=O)CCO)ccc2o1 | . | -7 | -0.23 | -1 | . | -3 | .
CCCCc1ccc(NC(=S)Nc2ccc(Cl)c(S(=O)(=O)N(C)C)c2)cc1 | 16* | -12 | 0.29 | 1 | -0.34 | -9 | 6
O=[N+]([O-])c1cc(CN2CCCC2)ccc1Sc1ccc(Cl)cc1 | 2 | -1 | -0.22 | -2 | 0.094 | -6 | .
COc1ccc(CCNC(=S)NCCc2ccc(OC)c(OC)c2)cc1OC | . | -6 | 0.11 | 1 | 1.5 | 0 | .
Cc1cc(C)c(NC(=O)/C(=C/c2ccccc2)c2ccccc2)c(C)c1 | 13* | -18 | -3.5 | 0 | -0.28 | -6 | 3
Cc1ccccc1Oc1ccc(-c2nc(N)nc(N)n2)cc1 | 12* | 1 | -1.3 | -1 | . | . | 2
CCCCOC(=O)c1ccc(S(N)(=O)=O)o1 | 1 | -12 | 2.5 | 1 | 0.22 | -7 | .
COc1ccccc1N(C)S(=O)(=O)c1ccc(C(=O)OCC(=O)NCCC2=CCCCC2)cc1 | 15* | -11 | -0.88 | -1 | -0.17 | -5 | 2
CCOC(=O)c1sc(NC(=O)CCCn2nc([N+](=O)[O-])cc2C)c(C(=O)OCC)c1C | 13* | -13 | . | 1 | -1.1 | -7 | 2
O=C(CSc1nnc(Cn2nnc(-c3ccccc3)n2)n1-c1ccccc1)Nc1ccccc1 | 4 | -14 | -0.57 | 1 | . | 16 | .
CCNC(=S)NNC(=O)c1ccc(OC)cc1 | 1 | -11 | 1.4 | 1 | 0.6 | 25 | .
COc1ccc(N2CCN(c3oc(COc4ccc(Cl)cc4)nc3C#N)CC2)cc1 | 13* | 7 | -0.96 | 1 | -2.1 | . | 5
CC(=O)N1CCN(c2ccc(S(=O)(=O)NCCN(C(C)C)C(C)C)cc2[N+](=O)[O-])CC1 | 0 | 21 | 0.84 | 1 | 0.24 | 8 | .
Cc1ccc2c(Cl)cc(Cl)c(OCC(=O)Nc3cc(S(=O)(=O)N(C)C)ccc3C)c2n1 | 3 | -19 | -0.98 | 3 | . | -7 | .
CC(=O)N1N=C(c2ccc(C)o2)CC1c1cccc(F)c1 (centres undefined) | 2 | -2 | . | 2 | 0.5 | -7 | .
Cc1c(/C=C(\CC(=O)O)c2nc3ccccc3s2)cc(C#N)n1C | . | 13 | -1.4 | 0 | . | -3 | .
